Test results published in PubChem BioAssay (EPA / NIEHS).
Several values for one entry are separate records, joined by “and”; a condition that tells them apart may be missing. Equal entries are not always repeated. Inconclusive results are not listed. A structure can be active in one record and inactive in another. Activity calls are given as the source filed them. Rule for the calls, unless noted: active = hit-call score of the fitted dose curve at least 0.9, where 1 is the maximum; inactive = score below 0.9.

Key:
[1] = read-out: Collagen I, COL1A1 (gene 1277); assay: BSK_MyoF_CollagenI: BioMAP Diversity Plus: MyoF Assay for Collagen I Biomarker Activity (AID 2284238); conditions: primary human lung fibroblasts
Summary of the method: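 Primary human lung fibroblasts (MyoF system) treated 24 h; Collagen I quantified by ELISA and fitted in positive direction against DMSO. Parallel SRB total-protein staining assessed overt cytotoxicity.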

[2] = read-out: Collagen III, COL3A1 (gene 1281); assay: BSK_MyoF_CollagenIII: BioMAP Diversity Plus: MyoF Assay for Collagen III Biomarker Activity (AID 2284239); conditions: primary human lung fibroblasts
Summary of the method: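 Primary human lung fibroblasts (BioMAP MyoF system) exposed 24 h. Collagen III measured by ELISA; positive-direction fit relative to DMSO.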

[3] = CCTE_Mundy_HCI_hNP1_Casp3_7: CCTE's Caspase-Glo 3/7 Assay in human neuroprogenitor cells for Apoptosis, Mundy Lab (AID 2284240)
Summary of the method: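 Neuroepithelial-lineage stem cells from WA09 embryonic cells were treated with chemicals after 40–44 h of culture. Twenty-four hours later, caspase-3/7 activation was detected luminescently after a 30 min room-temperature reagent step, with DMSO as baseline.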

[4] = CCTE_Mundy_HCI_hNP1_CellTiter: CCTE's Cell Titer-Glo 2 Assay in human neuroprogenitor cells for Viability, Mundy Lab (AID 2284241; active = hit-call score of the fitted dose curve at least 0.9, where 1 is the maximum)
Summary of the method: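 Measures ATP content in human neural progenitors derived from WA09 embryonic cells. Read-out at 26.5 hours after dosing, with DMSO serving as the negative control and baseline.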

[5] = read-out: Interleukin 17F (IL17F), IL17F (gene 112744); assay: BSK_BT_xIL17F: BioMAP Diversity Plus: BT Assay for Interleukin 17F (IL17F) Biomarker Activity (AID 2284243); conditions: primary human B cells with PBMC
Summary of the method: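 Human PBMC co-cultured with B cells, compound exposure 24 h; secreted IL-17F quantified by Luminex xMAP, referenced to DMSO control. PBMC viability measured in parallel by Alamar Blue reduction.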

[6] = read-out: Actin alpha 1 (ACTA1), ACTA1 (gene 58); assay: BSK_MyoF_ACTA1: BioMAP Diversity Plus: MyoF Assay for Actin alpha 1 (ACTA1) Biomarker Activity (AID 2284244); conditions: primary human lung fibroblasts
Summary of the method: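 Measured by ELISA: alpha-smooth muscle actin in human primary lung fibroblasts 24 h after dosing, with DMSO as baseline and upward signal change as the fitted direction.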

[7] = read-out: Interleukin 2 (IL2), IL2 (gene 3558); assay: BSK_BT_xIL2: BioMAP Diversity Plus: BT Assay for Interleukin 2 (IL2) Biomarker Activity (AID 2284245); conditions: primary human B cells with PBMC
Summary of the method: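 Secreted interleukin-2 from human B cell/PBMC co-cultures, measured 24 h post-dosing by Luminex multiplex immunoassay. Upward-direction curve fitting against DMSO baseline.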

[8] = read-out: Collagen IV, COL4A1 (gene 1282); assay: BSK_MyoF_CollagenIV: BioMAP Diversity Plus: MyoF Assay for Collagen IV Biomarker Activity (AID 2284247); conditions: primary human lung fibroblasts
Summary of the method: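 Activity is scored as a signal increase over DMSO in an ELISA for Collagen IV, measured on human lung fibroblasts at 24 h after chemical treatment. Cytotoxicity is checked in parallel cultures by sulforhodamine B total-protein staining.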

[9] = read-out: Monokine induced gamma interferon (MIG), CXCL9 (gene 4283); assay: BSK_KF3CT_MIG: BioMAP Diversity Plus: KF3CT Assay for Monokine induced gamma interferon (MIG) Biomarker Activity (AID 2284248); conditions: primary human keratinocytes with fibroblasts
Summary of the method: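 Human keratinocyte–foreskin fibroblast co-culture; MIG measured by ELISA 24 h after chemical dosing, fitted upward versus DMSO. Cytotoxicity was assessed in parallel cultures by SRB total-protein staining read at 560 nm.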

[10] = read-out: Collagen I, COL1A1 (gene 1277); assay: BSK_hDFCGF_CollagenI: BioMAP Diversity Plus: hDFCGF Assay for Collagen I Biomarker Activity (AID 2284250); conditions: primary human foreskin fibroblasts
Summary of the method: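 Cells were primary human foreskin fibroblasts treated for 24 h. Collagen I levels were then determined by ELISA and compared against DMSO controls.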

[11] = read-out: Interferon-inducible T-cell alpha chemoattractant (ITAC), CXCL11 (gene 6373); assay: BSK_hDFCGF_ITAC: BioMAP Diversity Plus: hDFCGF Assay for Interferon-inducible T-cell alpha chemoattractant (ITAC) Biomarker Activity (AID 2284251); conditions: primary human foreskin fibroblasts
Summary of the method: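 ELISA readout of I-TAC after 24 h chemical exposure; human dermal foreskin fibroblast primary cells. Positive-direction fitting vs DMSO baseline. Parallel SRB total-protein staining (0.1% SRB after 10% TCA fixation, 560 nm) flags cytotoxicity.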

[12] = read-out: Plasminogen activator inhibitor-1 (PAI1), SERPINE1 (gene 5054); assay: BSK_KF3CT_PAI1: BioMAP Diversity Plus: KF3CT Assay for Plasminogen activator inhibitor-1 (PAI1) Biomarker Activity (AID 2284252); conditions: primary human keratinocytes with fibroblasts
Summary of the method: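 Signal is PAI-1 detected by ELISA in a human skin-derived keratinocyte/fibroblast co-culture, 24 h after dosing; DMSO served as negative control and baseline.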

[13] = read-out: Monocyte Chemoattractant Protein-1 (MCP1), CCL2 (gene 6347); assay: BSK_IMphg_MCP1: BioMAP Diversity Plus: IMphg Assay for Monocyte Chemoattractant Protein-1 (MCP1) Biomarker Activity (AID 2284253); conditions: primary human endothelial cells with macrophages
Summary of the method: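 Human venular endothelial cells co-cultured with macrophages; MCP-1 measured by ELISA 24 hours post-dose and fitted against DMSO. Cytotoxicity monitored by SRB total-protein staining in parallel cultures.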

[14] = read-out: Interleukin-8 (IL8), CXCL8 (gene 3576); assay: BSK_KF3CT_IL8: BioMAP Diversity Plus: KF3CT Assay for Interleukin-8 (IL8) Biomarker Activity (AID 2284254); conditions: primary human keratinocytes with fibroblasts
Summary of the method: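 Human keratinocyte/foreskin fibroblast co-culture dosed 24 h; IL-8 measured by ELISA relative to DMSO. Parallel cultures stained with SRB for total protein to flag cytotoxicity.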

[15] = read-out: Plasminogen activator inhibitor-1 (PAI1), SERPINE1 (gene 5054); assay: BSK_MyoF_PAI1: BioMAP Diversity Plus: MyoF Assay for Plasminogen activator inhibitor-1 (PAI1) Biomarker Activity (AID 2284256); conditions: primary human lung fibroblasts;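 note: PAI-1 read 24 h after compound addition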
Summary of the method: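 Primary human lung fibroblasts treated with chemical for 24 h; PAI-1 levels quantified by ELISA relative to DMSO. Cytotoxicity was assessed in parallel cultures by SRB total-protein staining (0.1% SRB after 10% TCA fixation, 560 nm).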

[16] = read-out: CD69, CD69 (gene 969); assay: BSK_IMphg_CD69: BioMAP Diversity Plus: IMphg Assay for CD69 Biomarker Activity (AID 2284257); conditions: primary human endothelial cells with macrophages
Summary of the method: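 Human venular endothelial cells co-cultured with macrophages; CD69 quantified by ELISA 24 h after compound addition. Activity fitted in the positive direction relative to DMSO baseline; cytotoxicity tracked in parallel cultures via SRB total-protein staining.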

[17] = read-out: Basic fibroblast growth factor (bFGF), FGF2 (gene 2247); assay: BSK_MyoF_bFGF: BioMAP Diversity Plus: MyoF Assay for Basic fibroblast growth factor (bFGF) Biomarker Activity (AID 2284246); conditions: primary human lung fibroblasts
Summary of the method: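 In this multiplexed cell system, lung fibroblasts (human primary) receive test chemical for 24 h before ELISA detection of bFGF; DMSO defines baseline and the analysis direction is positive.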

[18] = read-out: Vascular cell adhesion molecule 1 (VCAM1), VCAM1 (gene 7412); assay: BSK_BF4T_VCAM1: BioMAP Diversity Plus: BF4T Assay for Vascular cell adhesion molecule 1 (VCAM1) Biomarker Activity (AID 2284249); conditions: primary human bronchial epithelial cells with fibroblasts
Summary of the method: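 Human bronchial epithelial cell and dermal fibroblast co-culture exposed 24 h. VCAM-1 measured by ELISA; parallel SRB total-protein staining for cytotoxicity. Fitted in positive direction relative to DMSO.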

Measured: AC50

O=C(O)C(F)(F)C(F)(F)C(F)(F)OC(F)(C(F)(F)F)C(F)(F)F
inactive: [1] | [2] | [3] | [4] | [5] | [6] | [7] | [8] | [9] | [10] | [11] | [12] | [13] | [14] | [15] | [16]
active: [14] 16.5 µM

NC(O)(C(F)(F)F)C(F)(F)F
not listed: [18]
inactive: all other assays above

FC(F)(F)C(F)(F)C(F)(F)C(F)(F)C(F)(F)C(F)(F)C(F)(F)CCI
inactive: [1] | [2] | [5] | [6] | [7] | [17] | [8] | [9] | [18] | [10] | [11] | [12] | [13] | [14] | [15] | [16]
active: [11] 3.33 µM

OCC(F)(F)C(F)(F)C(F)(F)C(F)(F)C(F)(F)C(F)(F)C(F)(F)C(F)(F)CO
inactive: [1] | [8] | [10] | [15]
active: [1] 40.4 µM | [2] 37.1 µM and 45.7 µM | [5] 53.8 µM and 38.5 µM | [6] 44.9 µM and 42.5 µM | [7] 54.7 µM and 46.9 µM | [8] 49.1 µM | [9] 49.2 µM and 48.4 µM | [11] 44.9 µM and 43 µM | [12] 54.3 µM and 48.3 µM | [13] 50.4 µM and 51.3 µM | [14] 47.4 µM and 50.4 µM | [16] 54.4 µM and 42.6 µM

CCN(CC)c1ccc2c(c1)Oc1cc(N(CC)CC)ccc1C21OC(=O)c2ccccc21
inactive: [1] | [2] | [5] | [6] | [7] | [17] | [8] | [15]

CO[Si](C)(CCC(F)(F)C(F)(F)C(F)(F)C(F)(F)C(F)(F)C(F)(F)F)OC
not listed: [3] | [4] | [18]
inactive: all other assays above
